Data on 27 compounds can be found in PubChem BioAssay (NCATS).

The nature of assay [1]: qHTS of pediatric cancer cell lines to identify multiple opportunities for drug repurposing: Primary screen for U-2 OS cells (AID 1347096). Also: nearly all actives have a fitted effect of over 50% in size. Put shortly: (§1)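 Cells (500-1,000/well) in growth media were settled 5 h at 37 degrees C, then given compounds for 48 h. Viability was read as CellTiter-Glo luminescence. Primary runs used MIPE at 11 points (0.78 nM-46 µM) and NPC at 8 points (0.59 nM-46 µM); follow-ups used 11 points.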
A general note: qHTS replaces the single test concentration by a dilution series.

Assay [2] is described as follows: qHTS of pediatric cancer cell lines to identify multiple opportunities for drug repurposing: Primary screen for NB1643 cells (AID 1347099). Also: nearly all actives have a fitted effect of over 50% in size. Also: potency is read from the fitted curve at half-maximal effect. The method, boiled down:
(§2)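 500-1,000 cells/well; 5 h pre-incubation 37 °C/5% CO2; compound pinned; 48 h; CellTiter-Glo, 15 min RT; luminescence. MIPE 11-pt from 0.78 nM, NPC 8-pt from 0.59 nM final. Bortezomib 2.3 µM final as positive control.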

Assay [3] can be described thus: qHTS of pediatric cancer cell lines to identify multiple opportunities for drug repurposing: Primary screen for LAN-5 cells (AID 1347100). Also: potency is read from the fitted curve at half-maximal effect. Put shortly:
as §1

Assay [4] can be described thus: qHTS of pediatric cancer cell lines to identify multiple opportunities for drug repurposing: Primary screen for OHS-50 cells (AID 1347103). Also: nearly all actives have a fitted effect of over 40% in size. Also: potency is read from the fitted curve at half-maximal effect. The method, boiled down:
(§3)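 Cells (500-1,000/well) rested 5 h, then received compounds for 48 h; metabolically active cells were measured by CellTiter-Glo luminescence. Final concentrations spanned up to 46 µM (MIPE, 11-point) or 0.59 nM-46 µM (NPC, 8-point) in primary screens, 11-point in follow-ups.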

The nature of assay [5]: qHTS of pediatric cancer cell lines to identify multiple opportunities for drug repurposing: Primary screen for MG 63 (6-TG R) cells (AID 1347105). Also: nearly all actives have a fitted effect of over 50% in size. Also: potency is read from the fitted curve at half-maximal effect. Put shortly:
as §2

Assay [6] in a line: qHTS of pediatric cancer cell lines to identify multiple opportunities for drug repurposing: Primary screen for control Hh wild type fibroblast cells (AID 1347106).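 Also: series mostly up to about 46 µM; a drop in luminescence marks cytotoxicity and a rise apparent proliferation; nearly all actives have a fitted effect of over 55% in size.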 Put shortly: as §1
The nature of assay [7]: qHTS of pediatric cancer cell lines to identify multiple opportunities for drug repurposing: Primary screen for Rh30 cells (AID 1347107). Also: series mostly up to about 46 µM; nearly all actives have a fitted effect of over 75% in size. Put shortly: as §1
A short description of assay [8]: qHTS of pediatric cancer cell lines to identify multiple opportunities for drug repurposing: Primary screen for Rh41 cells (AID 1347108).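 Also: series mostly up to about 46 µM; luminescence drop marks cytotoxic hits; nearly all actives have a fitted effect of over 70% in size.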 Put shortly: as §2
A short description of assay [9]: qHTS of pediatric cancer cell lines to identify multiple opportunities for drug repurposing: Primary screen for BT-12 cells (AID 1347101). Also: nearly all actives have a fitted effect of over 25% in size. Also: potency is read from the fitted curve at half-maximal effect. The method, boiled down:
as §3

Assay [10] is described as follows: qHTS of pediatric cancer cell lines to identify multiple opportunities for drug repurposing: Primary screen for Rh18 cells (AID 1347102). Also: nearly all actives have a fitted effect of over 65% in size. Put shortly: as §1
Assay [11] in a line: qHTS of pediatric cancer cell lines to identify multiple opportunities for drug repurposing: Primary screen for RD cells (AID 1347104). Also: nearly all actives have a fitted effect of over 55% in size. Also: potency is read from the fitted curve at half-maximal effect. Put shortly:
as §2

Assay [12] in a line: qHTS of pediatric cancer cell lines to identify multiple opportunities for drug repurposing: Primary screen for Saos-2 cells (AID 1347097). Also: nearly all actives have a fitted effect of over 40% in size. Also: potency is read from the fitted curve at half-maximal effect. Put shortly: as §2
A short description of assay [13]: qHTS of pediatric cancer cell lines to identify multiple opportunities for drug repurposing: Primary screen for SK-N-SH cells (AID 1347098). Also: nearly all actives have a fitted effect of over 65% in size. Also: potency is read from the fitted curve at half-maximal effect. Put shortly:
as §3

Assay [14] can be described thus: qHTS of pediatric cancer cell lines to identify multiple opportunities for drug repurposing: Confirmatory screen for SK-N-MC cells (AID 1347111).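 Also: potency is read from the fitted curve at half-maximal effect; cells exposed to compound for 48 h before the readout; nearly all actives have a fitted effect of over 70% in size.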 The conditions noted are these: SK-N-MC cell viability. Put shortly: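 Metabolically active cells were quantified by ATP-dependent luminescence (CellTiter-Glo, 15 min at room temperature) following 48 h treatment. Cells had been plated at 500-1,000 per well and settled for 5 h beforehand.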

The nature of assay [15]: qHTS of pediatric cancer cell lines to identify multiple opportunities for drug repurposing: Confirmatory screen for NB1643 cells (AID 1347109). Also: nearly all actives have a fitted effect of over 45% in size. Put shortly: as §1
Assay [16] is described as follows: qHTS of pediatric cancer cell lines to identify multiple opportunities for drug repurposing: Confirmatory screen for A673 cells (AID 1347110).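 Also: cells exposed to compound for 48 h before the viability read; nearly all actives have a fitted effect of over 65% in size.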 The method, boiled down: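 A673 cells at 500-1,000 cells/well were dosed 5 h after plating, in dilution series up to 46 uM final; primary runs used 8 or 11 points and confirmatory runs used 11 points. Viability was read by CellTiter-Glo luminescence after 48 h, against DMSO and 2.3 uM bortezomib controls.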

The nature of assay [17]: qHTS of pediatric cancer cell lines to identify multiple opportunities for drug repurposing: Confirmatory screen for BT-12 cells (AID 1347112). Also: nearly all actives have a fitted effect of over 55% in size. The method, boiled down:
as §1

Assay [18] in a line: qHTS of pediatric cancer cell lines to identify multiple opportunities for drug repurposing: Confirmatory screen for NB-EBc1 cells (AID 1347115).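 Also: cells exposed to compound for 48 h before the viability read; nearly all actives have a fitted effect of over 45% in size.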 Put shortly:
as §1

Results filed as inconclusive are left out. A number with no mark means an inactive call. Calls of active or inactive are those of the source. Calls follow the shape of the dose curve; as a rule, active = well fitted curve in the direction sought with a large enough effect; inconclusive = small, poorly fitted or top-dose-only effect, or another doubt; inactive = no such curve, though single readings can be large; an effect the other way counts as inactive or inconclusive.

Take `CN(C)CCCN1c2ccccc2Sc2ccccc21`: the Potency entry in assay [1], in [2], in assay [3], in assay [5], in assay [7] and in assay [8] was “inactive” in each case. Further, the Potency in [4] was 17.4 µM (active). Also, in assay [6], the outcome was inactive.
Turning to `CC[N+](C)(C)c1cccc(O)c1`, the Potency entry in assay [1], in assay [2], in assay [9], in [10], in assay [4] and in assay [11] was “inactive” in each case. Also, the Potency result in [5], in assay [7] and in assay [8] was “inactive” each time.
On to `COc1ccc([C@@H]2Sc3ccccc3N(CCN(C)C)C(=O)[C@@H]2OC(C)=O)cc1`, for which the Potency entry in assay [12], in assay [13], in assay [2], in assay [9], in [10] and in assay [4] was “inactive” in each case. The Potency result in [11], in assay [5], in assay [7] and in [8] was “inactive” each time. Also, the compound was classed as inactive in assay [6].
Take `CCn1nc(C(=O)O)c(=O)c2cc3c(cc21)OCO3`: the Potency result in assay [12], in assay [13], in [2], in [9], in [10] and in assay [11] was “inactive” throughout. For the same compound, the Potency result in assay [5], in assay [7] and in [8] was “inactive” in each case.
Regarding `CCCCOCCOCCOCc1cc2c(cc1CCC)OCO2`, the Potency result in assay [12], in assay [13], in assay [2], in assay [3], in assay [9] and in assay [10] was “inactive” throughout. The Potency result in assay [11], in [5], in assay [7] and in [8] was “inactive” each time.
For `Cc1cc(C)c(/C=C2\C(=O)Nc3ccccc32)[nH]1`, the Potency entry in assay [1], in assay [2], in assay [9], in [10], in assay [11] and in [5] was “inactive” each time. The Potency result in assay [7] and in assay [8] was “inactive” in each case.
As to `CN(C)CCCN1c2ccccc2Sc2ccc(C(F)(F)F)cc21`, the Potency entry in assay [1], in assay [5], in assay [7] and in assay [8] was “inactive” in each case. Further, the Potency is 4.9 µM (active) in assay [9], 24.6 µM (active) in assay [4] and 26.1 µM (active) in assay [14]. Further, the outcome in assay [6] was inactive.
As for `COc1cc(C(=O)OCCCN2CCCN(CCCOC(=O)c3cc(OC)c(OC)c(OC)c3)CC2)cc(OC)c1OC`, the Potency result in assay [12], in [13], in assay [2], in assay [10], in assay [5] and in [7] was “inactive” each time. The Potency entry in [8] is “inactive”. For the same compound, in assay [6], the compound was classed as inactive.
With `CN1C[C@H](C(=O)N[C@]2(C)O[C@@]3(O)[C@@H]4CCCN4C(=O)[C@H](Cc4ccccc4)N3C2=O)C[C@@H]2c3cccc4[nH]cc(c34)C[C@H]21`, the Potency entry in assay [1], in assay [2], in [3], in [11], in assay [5] and in assay [7] was “inactive” throughout. Further, the Potency result in [8], in assay [15], in assay [16], in [17] and in assay [18] was “inactive” throughout. The outcome in assay [6] was inactive.
Regarding `CN(C)CC/C=C1\c2ccccc2COc2ccccc21`, the Potency result in assay [1], in [2], in assay [3], in assay [5] and in assay [7] was “inactive” in each case.
For `c1ccc2c(c1)CCCC2C1=NCCN1` (configuration not stated), the Potency entry in [12], in assay [2], in [3], in [9], in assay [10] and in assay [4] was “inactive” each time. Further, the Potency result in assay [11], in assay [5], in [7] and in assay [8] was “inactive” each time. The compound was called inactive in assay [6].
Turning to `COCCCC/C(=N\OCCN)c1ccc(C(F)(F)F)cc1`, the Potency result in assay [2], in [9], in assay [10], in [5], in [7] and in assay [8] was “inactive” throughout. In assay [6], the call was inactive.
In the case of `CCCC(C(=O)OCCN(CC)CC)(c1ccccc1)c1ccccc1`, the Potency in assay [13] is 19.4 µM (active); in assay [4], 30.9 µM (active); in assay [11], 29.9 µM (active).
On to `COC(=O)C1=C(C)NC(C)=C(C(=O)OC(C)(C)CN(C)CCC(c2ccccc2)c2ccccc2)C1c1cccc([N+](=O)[O-])c1` (configuration not stated), for which, in assay [3], the Potency was 18.8 µM (active). Besides, in assay [5], the Potency entry was “inactive”. The outcome in [6] was inactive.
For `COCC(=O)O[C@]1(CCN(C)CCCc2nc3ccccc3[nH]2)CCc2cc(F)ccc2[C@@H]1C(C)C`, the Potency was 26.6 µM (active) in [12], 21.9 µM (active) in [4], 26.6 µM (active) in [11] and 21.1 µM (active) in assay [5]. Moreover, in [2], the Potency entry was “inactive”. In addition, in assay [6], the compound was classed as inactive.
With `N[C@@H](COP(=O)(O)O)C(=O)O`, the Potency entry in assay [2], in [3], in assay [9], in assay [10], in [4] and in assay [11] was “inactive” in each case. Further, the Potency result in assay [5], in assay [7] and in [8] was “inactive” each time. In assay [6], the call was inactive.
Consider `CCCN(CCC)C(=O)C(CCC(=O)O)NC(=O)c1ccccc1` (configuration not stated), for which the Potency result in [13], in [2], in assay [9], in assay [10], in assay [4] and in assay [11] was “inactive” throughout. Moreover, the Potency result in [5], in [7] and in assay [8] was “inactive” each time. Also, the call in assay [6] was inactive.
On to `O=C1NCN(c2ccccc2)C12CCN(CCCC(c1ccc(F)cc1)c1ccc(F)cc1)CC2`, for which the Potency was 13.3 µM (active) in assay [12], 13.8 µM (active) in assay [9], 15.5 µM (active) in [4] and 26.6 µM (active) in [11]. In [2], the Potency entry is “inactive”. The call in assay [6] was inactive.
Turning to `OC(CCN1CCCCC1)(c1ccccc1)C1CCCCC1` (configuration not stated), the Potency entry in [2], in [3], in [10], in [5], in assay [7] and in assay [8] was “inactive” in each case.
Regarding `CC(C)COCC(CN(Cc1ccccc1)c1ccccc1)N1CCCC1` (configuration not stated), the Potency in assay [12] is 26.6 µM (active); in [2], 29.9 µM (active); in assay [11] it was 26.6 µM (active). The compound was called inactive in assay [6].
`CCOC(=O)C1=C(C)NC(C)=C(C(=O)OC)C1c1cccc(Cl)c1Cl` (configuration not stated): the Potency result in [2], in assay [3], in [10], in assay [11], in assay [5] and in assay [7] was “inactive” each time. Also, the Potency entry in assay [8] is “inactive”. For the same compound, the compound was called inactive in assay [6].
Consider `Cc1ccc(Cl)c(Nc2ccccc2C(=O)O)c1Cl`, for which the Potency entry in assay [3], in [9], in assay [10], in assay [11], in assay [7] and in assay [8] was “inactive” throughout.
`CNCCC(Oc1ccccc1OC)c1ccccc1` (configuration not stated): the Potency result in assay [13], in assay [2], in assay [3], in assay [9], in [10] and in [11] was “inactive” throughout. The Potency result in assay [5], in assay [7] and in assay [8] was “inactive” in each case. Besides, in assay [6], the result was inactive.
With `CCCCNc1c(C(=O)OCC)c(C)nc2c1cnn2CC`, the Potency result in assay [2], in [9], in assay [10], in assay [11], in assay [5] and in [7] was “inactive” throughout. Besides, in assay [8], the Potency result was “inactive”. In addition, in assay [4], the Potency is 34.7 µM (active). The outcome in [6] was inactive.
Regarding `C=CCc1ccccc1OCC(O)CNC(C)C` (configuration not stated), the Potency result in assay [12], in assay [2], in assay [3], in assay [9], in assay [10] and in [11] was “inactive” each time. Further, the Potency result in [7] and in assay [8] was “inactive” in each case. The outcome in [6] was inactive.
Turning to `C[C@]12CCC(=O)C=C1CC[C@@H]1[C@@H]2CC[C@@]2(C)[C@H]1CC[C@]2(O)C(=O)CO`, the Potency entry in assay [13], in [2], in assay [3], in assay [9], in assay [10] and in [11] was “inactive” throughout. The Potency result in assay [5], in assay [7] and in [8] was “inactive” in each case. In assay [6], the compound was classed as inactive.
Turning to `Nc1ncn([C@@H]2O[C@H](CO)[C@@H](O)[C@H]2O)c(=O)n1`, the Potency was 7.5 µM (active) in [2], 8.71 µM (active) in assay [9], 24.6 µM (active) in assay [4] and 8.41 µM (active) in assay [11]. Further, the Potency entry in assay [5] and in assay [7] was “inactive” each time.
